Here are results for 39 compounds from PubChem BioAssay (NCI).

Each structure is given as a SMILES string. The panel holds about 83,000 compounds, 20% with a hit somewhere; the sample as a whole holds those more often.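 Plates (96-well) were seeded with cells, treated with compound at one concentration, and incubated for 48 hours before percent growth was determined.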 Calls of active or inactive are those of the source. How the source made its calls: active means growth percent below 10; inactive means the rest.

In one test the test system is SNB-75 CNS. Put plainly: NCI-60 one-dose screen, 48 h (100 = growth as untreated, 0 = no growth, -100 = all killed). The conditions noted are these: 10 µM unless noted.
`CC(=O)Nc1nc(C(=O)N2N=C(C)/C(=C/c3cccs3)C2=O)cs1`: the growth was 92% (inactive).

In the case of `CN1C(=O)[C@H]2c3c1cccc3[C@@]13NC(=O)O[C@H]1[C@H](CCC3(C)C)C2(C)C`, the growth was 81.1% (inactive).

Consider `CC(=O)C1CCC(C)=CC1=O` (stereo not drawn), for which the growth is 81.5% (inactive).

Consider `COc1cccc(-n2cc(-c3nc(Cl)c4ccccc4n3)nn2)c1`, for which the growth was 72.3% (inactive).

Regarding `Nc1c(C(=O)Nc2cccc(Cl)c2Cl)sc2nc3c(cc12)C(=O)CCC3`, the growth was 54.7% (inactive).

For the compound `COc1cc(/C=C2\CCCC3=C2NC(C)=NC3c2cc(OC)c(OC)c(OC)c2)cc(OC)c1OC` (stereo not drawn), the growth was 21.9% (inactive).

Turning to `O=c1[nH]c(-c2cn(-c3ccc(Cl)cc3)nn2)nc2ccccc12`, the growth is -9.19% (active).

`CC/C(=C(\c1ccc(O)cc1)c1ccc(OCCN(C)CCN(C)C(=O)CCC(=O)c2c(C)[nH]c(/C=C3\N=C(c4ccc[nH]4)C=C3OC)c2C)cc1)c1ccccc1`: the growth is 92.4% (inactive).

In the case of `Cc1cc(Nc2nc(-c3ccncc3)nc3ccccc23)n[nH]1`, the growth was -23.4% (active).

Regarding `COc1cc(C2C=C(C)N=C3SC=CN32)cc(OC)c1OC` (stereo not drawn), the growth was 94.7% (inactive).

As to `COC1=CC(c2ccc[nH]2)=N/C1=C\c1[nH]c(C)c(C(=O)CCC(=O)Oc2ccc3c(c2)CCC2C3CC[C@]3(C)[C@@H](O)CC[C@@H]23)c1C` (stereo partly drawn), the growth was 12.1% (inactive).

Take `Cc1ccc(Cn2c(-c3nonc3N)nc3ccccc32)cc1`: the growth is 57.4% (inactive).

Take `O=C(Nc1ccccc1)OCC1OCOC(COC(=O)Nc2ccccc2)C1OC(=O)Nc1ccccc1` (stereo not drawn): the growth was 32% (inactive).

With `CC1=CNNc2c3ncnc-3ncn21`, the growth is 101% (inactive).

Consider `CCN(CC)c1cc(/C=C/c2ccc(OC)c(OC)c2)nc2cc(F)c(F)cc12`, for which the growth was -68.5% (active).

For `CCCCCCCCCCCCOB(OCCCCCCCCCCCC)OCCCCCCCCCCCC`, the growth was 118% (inactive).

`c1ccn2nnnc2c1`: the growth is 106% (inactive).

Turning to `Nc1c(C(=O)Nc2c(Cl)cccc2Cl)sc2nc3c(cc12)CCCCC3`, the growth is 26.7% (inactive).

Consider `COc1ccc(-n2c(C)cc(-c3ccccc3)c2C)cc1`, for which the growth is 41.2% (inactive).

Take `COc1cc2c(cc1OC)C1(C)N(CC2)C(=O)OC1(C)C` (stereo not drawn): the growth is 76.5% (inactive).

Take `COc1ccc(/C=C/c2nc(N3CCOCC3)c3nc(Cl)c(Cl)cc3n2)cc1OC`: the growth is 88.3% (inactive).

As for `Cc1cccc(NC(=O)c2sc3nc4c(cc3c2N)CCCC4)c1`, the growth is 34.5% (inactive).

For the compound `O=C(/C=C/c1ccccc1)n1c(-c2ccc(Cl)cc2)nc2ccccc21`, the growth was 18.1% (inactive).

Regarding `COc1cc(Cn2c(-c3nonc3N)nc3ccccc32)ccc1C`, the growth is -0.424% (active).

`Clc1ccc(-c2nc(-c3ccco3)cn3ccnc23)cc1`: the growth is 32% (inactive).

Consider `Oc1ccc(N=Cc2ccccc2)cc1`, for which the growth was 105% (inactive).

As to `CCCCCc1c(C)[nH]c(/C=c2\[nH]/c(=C3/C=c4ccccc4=N3)cc2OC)c1C`, the growth was -22.6% (active).

Turning to `COc1cc2nc(Cl)nc(NCCO)c2cc1OC`, the growth is 86.1% (inactive).

As to `CCC1CCc2nc3sc(C(=O)Nc4ccccc4C)c(N)c3cc2C1` (stereo not drawn), the growth was 25.9% (inactive).

Turning to `Cc1cc(Nc2nc(C(=O)Nc3ccccc3)nc3ccccc23)n[nH]1`, the growth is -0.848% (active).

For the compound `c1ccc2nc(-c3ccc4ccccc4n3)ccc2c1`, the growth is 85.6% (inactive).

Turning to `Clc1nc2ccccc2nc1CI`, the growth was 89.2% (inactive).

In the case of `Cc1cccc(NC(=O)c2sc3nc4c(cc3c2N)CCC4)c1C`, the growth was 13.9% (inactive).

For the compound `Clc1cccc(Cl)c1Cn1c(-c2cncs2)nc2ccccc21`, the growth is 83.1% (inactive).

Take `Clc1ccc(/C=C/c2nc(N3CCOCC3)c3nc(Cl)c(Cl)cc3n2)cc1`: the growth was 94.3% (inactive).

Take `Cc1cc(Nc2nc(-c3ccc(F)cc3)nc3ccccc23)n[nH]1`: the growth was -21% (active).

`COC(=O)[C@H]1[C@H](OC)[C@@H](OC(=O)/C=C/c2ccncc2)CC2CN3CCc4c([nH]c5cc(OC)ccc45)[C@@H]3C[C@@H]21` (stereo partly drawn): the growth was 48.6% (inactive).

Consider `CN(C)c1ncc(-c2ccc(C(F)(F)F)cc2)c(NC2CCCCCC2)n1`, for which the growth is 78.2% (inactive).

Take `CC(=O)Nc1ccc(S(=O)(=O)N2C(=O)CCC2C(=O)Nc2ccccc2)cc1` (stereo not drawn): the growth was 28.9% (inactive).

The next test concerns SNB-19 CNS. Described as above. Conditions: 10 µM unless noted.
On to `CC(=O)Nc1nc(C(=O)N2N=C(C)/C(=C/c3cccs3)C2=O)cs1`, for which the growth was 102% (inactive).

In the case of `CN1C(=O)[C@H]2c3c1cccc3[C@@]13NC(=O)O[C@H]1[C@H](CCC3(C)C)C2(C)C`, the growth was 90.7% (inactive).

With `CC(=O)C1CCC(C)=CC1=O` (stereo not drawn), the growth was 101% (inactive).

For `COc1cccc(-n2cc(-c3nc(Cl)c4ccccc4n3)nn2)c1`, the growth is 94% (inactive).

Consider `Nc1c(C(=O)Nc2cccc(Cl)c2Cl)sc2nc3c(cc12)C(=O)CCC3`, for which the growth was 70.2% (inactive).

In the case of `COc1cc(/C=C2\CCCC3=C2NC(C)=NC3c2cc(OC)c(OC)c(OC)c2)cc(OC)c1OC` (stereo not drawn), the growth is 61.2% (inactive).

In the case of `O=c1[nH]c(-c2cn(-c3ccc(Cl)cc3)nn2)nc2ccccc12`, the growth is 72.8% (inactive).

Regarding `CC/C(=C(\c1ccc(O)cc1)c1ccc(OCCN(C)CCN(C)C(=O)CCC(=O)c2c(C)[nH]c(/C=C3\N=C(c4ccc[nH]4)C=C3OC)c2C)cc1)c1ccccc1`, the growth was 108% (inactive).

`Cc1cc(Nc2nc(-c3ccncc3)nc3ccccc23)n[nH]1`: the growth is 95% (inactive).

Consider `COc1cc(C2C=C(C)N=C3SC=CN32)cc(OC)c1OC` (stereo not drawn), for which the growth was 107% (inactive).

As to `COC1=CC(c2ccc[nH]2)=N/C1=C\c1[nH]c(C)c(C(=O)CCC(=O)Oc2ccc3c(c2)CCC2C3CC[C@]3(C)[C@@H](O)CC[C@@H]23)c1C` (stereo partly drawn), the growth was 37.2% (inactive).

Consider `Cc1ccc(Cn2c(-c3nonc3N)nc3ccccc32)cc1`, for which the growth is 91% (inactive).

On to `O=C(Nc1ccccc1)OCC1OCOC(COC(=O)Nc2ccccc2)C1OC(=O)Nc1ccccc1` (stereo not drawn), for which the growth was 73.2% (inactive).

Consider `CC1=CNNc2c3ncnc-3ncn21`, for which the growth is 99.1% (inactive).

In the case of `CCN(CC)c1cc(/C=C/c2ccc(OC)c(OC)c2)nc2cc(F)c(F)cc12`, the growth is -33.1% (active).

With `CCCCCCCCCCCCOB(OCCCCCCCCCCCC)OCCCCCCCCCCCC`, the growth is 106% (inactive).

On to `c1ccn2nnnc2c1`, for which the growth was 106% (inactive).

On to `Nc1c(C(=O)Nc2c(Cl)cccc2Cl)sc2nc3c(cc12)CCCCC3`, for which the growth was 68.5% (inactive).

In the case of `COc1ccc(-n2c(C)cc(-c3ccccc3)c2C)cc1`, the growth was 69.6% (inactive).

Consider `COc1cc2c(cc1OC)C1(C)N(CC2)C(=O)OC1(C)C` (stereo not drawn), for which the growth is 105% (inactive).

In the case of `COc1ccc(/C=C/c2nc(N3CCOCC3)c3nc(Cl)c(Cl)cc3n2)cc1OC`, the growth is 102% (inactive).

With `Cc1cccc(NC(=O)c2sc3nc4c(cc3c2N)CCCC4)c1`, the growth is 50.5% (inactive).

On to `O=C(/C=C/c1ccccc1)n1c(-c2ccc(Cl)cc2)nc2ccccc21`, for which the growth was 41.1% (inactive).

Take `COc1cc(Cn2c(-c3nonc3N)nc3ccccc32)ccc1C`: the growth was 53.8% (inactive).

Take `Clc1ccc(-c2nc(-c3ccco3)cn3ccnc23)cc1`: the growth is 30.6% (inactive).

As for `Oc1ccc(N=Cc2ccccc2)cc1`, the growth was 98.8% (inactive).

Consider `CCCCCc1c(C)[nH]c(/C=c2\[nH]/c(=C3/C=c4ccccc4=N3)cc2OC)c1C`, for which the growth was 10.5% (inactive).

As to `COc1cc2nc(Cl)nc(NCCO)c2cc1OC`, the growth is 104% (inactive).

As to `CCC1CCc2nc3sc(C(=O)Nc4ccccc4C)c(N)c3cc2C1` (stereo not drawn), the growth is 54.1% (inactive).

Regarding `Cc1cc(Nc2nc(C(=O)Nc3ccccc3)nc3ccccc23)n[nH]1`, the growth was 97.3% (inactive).

As to `c1ccc2nc(-c3ccc4ccccc4n3)ccc2c1`, the growth is 105% (inactive).

Consider `Clc1nc2ccccc2nc1CI`, for which the growth was 103% (inactive).

For the compound `Cc1cccc(NC(=O)c2sc3nc4c(cc3c2N)CCC4)c1C`, the growth was 38% (inactive).

Turning to `Clc1cccc(Cl)c1Cn1c(-c2cncs2)nc2ccccc21`, the growth was 97.8% (inactive).

With `Clc1ccc(/C=C/c2nc(N3CCOCC3)c3nc(Cl)c(Cl)cc3n2)cc1`, the growth was 101% (inactive).

Consider `Cc1cc(Nc2nc(-c3ccc(F)cc3)nc3ccccc23)n[nH]1`, for which the growth is 80.2% (inactive).

In the case of `COC(=O)[C@H]1[C@H](OC)[C@@H](OC(=O)/C=C/c2ccncc2)CC2CN3CCc4c([nH]c5cc(OC)ccc45)[C@@H]3C[C@@H]21` (stereo partly drawn), the growth is 84.1% (inactive).

`CN(C)c1ncc(-c2ccc(C(F)(F)F)cc2)c(NC2CCCCCC2)n1`: the growth is 71.8% (inactive).

With `CC(=O)Nc1ccc(S(=O)(=O)N2C(=O)CCC2C(=O)Nc2ccccc2)cc1` (stereo not drawn), the growth is 45% (inactive).
